Source: PubChem BioAssay AID743395 (Broad Institute, 2014)
The campaign covered roughly 1,200 compounds. About 480 (40%) were called active. No rule for the calls is given here. The set was probably picked from earlier hits. These entries were drawn from the full list. A call without a number means that no potency is given here. Potency and affinity values are given separately.

Test: HepG2 cell cytotoxicity, dose response, cytotoxicity control, CellTiter-Glo luminescence, cherry-pick, set 2 (AID 743395)
Conditions: HepG2 viability, CellTiter-Glo ATP luminescence, 72 h; series mostly up to 26 µM

Q: Which outcome does the source give for `Cc1ccc(S(=O)(=O)N2CCN(C(=O)CN(Cc3ccco3)Cc3cccs3)CC2)cc1` here?
A: inactive

Q: With `CCN(C(=O)COC(=O)c1cccc2ccccc12)c1c(N)n(Cc2ccccc2)c(=O)[nH]c1=O` as the compound, how does the outcome read?
A: inactive

Q: For `O=C(Nc1ccc(F)cc1)C1CCN(C(=O)c2ccc(F)cc2)CC1`, which outcome is on record?
A: inactive

Q: With `COc1cccc(-c2nnc(SCC(=O)NC3CCS(=O)(=O)C3)n2C)c1` (centres undefined) as the compound, how does the outcome read?
A: inactive

Q: With `O=C(NCc1ccccn1)c1n[nH]c(=O)c2ccccc12` as the compound, how does the outcome read?
A: inactive

Q: With `CCC(=O)c1ccc(OCC(=O)OCC(=O)N2CCc3ccccc3C2)cc1` as the compound, how does the outcome read?
A: inactive

Q: For `O=C(Cc1ccsc1)OCC(=O)c1ccccc1`, which outcome is on record?
A: inactive

Q: With `CN[C@H]1CCc2cc(OC)c(OC)c(OC)c2-c2ccc(N(C)CC(OC)OC)c(=O)cc21` as the compound, how does the outcome read?
A: inactive

Q: With `CCN(CC)c1ccc2c(cc1=O)[C@@H](NC)CCc1cc(OC)c(OC)c(OC)c1-2` as the compound, how does the outcome read?
A: inactive

Q: For `COc1c(O[C@@H]2O[C@H](CO)[C@@H](O)[C@H](O)[C@H]2O)cc2c(c1OC)-c1ccc(SC)c(=O)cc1C(NC(C)=O)CC2` (some centres undefined), which outcome is on record?
A: inactive

Q: With `CO[C@H]1CN(C)C(=O)c2cc(NC(C)=O)ccc2OC[C@H](C)N(C(=O)c2ccncc2)C[C@H]1C` as the compound, how does the outcome read?
A: inactive

Q: Which outcome does the source give for `CCOC(=O)CSC1=C(C#N)C(c2ccc(C)s2)CC(=O)N1` (centres undefined) here?
A: inactive

Q: With `CN(C(=O)c1ccccc1OC1CCN(S(C)(=O)=O)CC1)C1CCOC1` (centres undefined) as the compound, how does the outcome read?
A: inactive

Q: For `COCCOC(=O)c1[nH]c2c(c1C)C(=O)CC(c1cccs1)C2` (centres undefined), which outcome is on record?
A: inactive

Q: With `Nc1ccn([C@@H]2O[C@H](C(=O)NCC(F)(F)F)[C@@H](O)[C@H]2O)c(=O)n1` as the compound, how does the outcome read?
A: inactive

Q: With `Nc1ccn([C@H]2C[C@H](O)[C@@H](CO)O2)c(=O)n1` as the compound, how does the outcome read?
A: inactive

Q: Which outcome does the source give for `O=C1C=CN(C2OC(CO)C(O)C2O)C(=O)C1` (centres undefined) here?
A: inactive

Q: Which outcome does the source give for `Cc1ccc(C(=O)OCC(=O)NCc2cc(C)c(O)c(C)c2)cc1S(=O)(=O)N1CCCCC1` here?
A: inactive

Q: For `CC(OC(=O)CCCC(=O)Nc1ccc(F)cc1)C(=O)c1ccccc1` (centres undefined), which outcome is on record?
A: inactive

Q: With `CC1Cc2ccccc2N1S(=O)(=O)c1cccc(C(=O)N2CCN(c3ncccn3)CC2)c1` (centres undefined) as the compound, how does the outcome read?
A: inactive

Q: Which outcome does the source give for `COc1ccccc1N1CCN(C(CNS(=O)(=O)c2cccs2)c2cccnc2)CC1` (centres undefined) here?
A: inactive

Q: With `CN(C[C@H](Cc1ccccc1)N(C[C@H](Cc1ccccc1)N(CCC(C)(C)C)N=O)N=O)N=O` as the compound, how does the outcome read?
A: inactive

Q: With `O=C1c2cccc3c(O)ccc(c23)C(=O)N1c1ccc(Cl)cc1` as the compound, how does the outcome read?
A: inactive

Q: With `N#CC1=C(N)OC2=C(CCc3ccccc32)C1c1ccccc1Cl` (centres undefined) as the compound, how does the outcome read?
A: inactive

Q: Which outcome does the source give for `COc1nc(N)nc(NC(=O)c2cccs2)c1N=O` here?
A: inactive

Q: With `Cc1ccc(Cc2c(-c3ccc(C)cc3)nc3c(C)cc(Br)cn23)cc1` as the compound, how does the outcome read?
A: inactive

Q: With `CC(C)(C)NC(=O)c1cccc2c1-c1ccccc1C2=O` as the compound, how does the outcome read?
A: inactive

Q: For `CC1=C(C(=O)NC2CCCCC2C)C2(CCC(C)CC2)OC1=O` (centres undefined), which outcome is on record?
A: inactive

Q: With `COc1ccc(C(C#N)CC(=O)c2ccc3c(c2)OCO3)cc1OC` (centres undefined) as the compound, how does the outcome read?
A: inactive

Q: Which outcome does the source give for `Cc1cc(Br)cn2c(Cc3ccsc3)c(-c3ccc(F)cc3)nc12` here?
A: inactive

Q: With `Cc1cccc(OCC(=O)NNC(=O)c2ccc3nc[nH]c3c2)c1` as the compound, how does the outcome read?
A: inactive

Q: With `COc1ccc(C(=O)Nc2ccc(NC(=O)c3cccc(F)c3)cn2)cc1` as the compound, how does the outcome read?
A: inactive

Q: Which outcome does the source give for `COc1ccc(NC(=O)c2ccc(OCC3CCCO3)cc2)cc1OC` (centres undefined) here?
A: inactive

Q: Which outcome does the source give for `COc1ccc(C(=O)OCc2nc(N)nc(Nc3ccccc3C)n2)cc1OC` here?
A: inactive

Q: Which outcome does the source give for `CC(OC(=O)c1ccc(Cl)nc1)C(=O)NC(C)(C)C` (centres undefined) here?
A: inactive

Q: Which outcome does the source give for `NS(=O)(=O)c1cc(C2(O)NC(=O)c3ccccc32)ccc1Cl` (centres undefined) here?
A: inactive

Q: For `CCNC(=O)C[C@@H]1C=C[C@@H](NC(=O)NC2CCCCC2)[C@H](CO)O1`, which outcome is on record?
A: inactive

Q: With `O=C(CSC1=NCCN1)Nc1cccc([N+](=O)[O-])c1` as the compound, how does the outcome read?
A: inactive

Q: With `COc1ccc([C@@H]2[C@@H]3C(=O)N(C(C)(C)C)C(=O)[C@@H]3[C@]3(Cc4ccccc4)C(=O)N(c4ccc(C(F)(F)F)cc4)C(=O)N23)cc1` as the compound, how does the outcome read?
A: inactive

Q: With `CCc1ccccc1N(C)S(=O)(=O)c1ccc(-c2cc(C)no2)s1` as the compound, how does the outcome read?
A: inactive

Q: Which outcome does the source give for `Cc1ccc(OCCC(=O)NNC(=O)c2ccc(Br)cc2)cc1` here?
A: inactive

Q: For `O=C(NCCCN1CCOCC1)c1sc2cc(Cl)ccc2c1Cl`, which outcome is on record?
A: inactive

Q: Which outcome does the source give for `CN(C)CCCN1c2ccccc2Sc2ccccc21` here?
A: inactive

Q: Which outcome does the source give for `O=C(NCCCN1CCOCC1)c1cc(S(=O)(=O)N2CCOCC2)c(Cl)cc1Cl` here?
A: inactive

Q: Which outcome does the source give for `COC(=O)C1CC23C=CCN4CCC5(c6ccccc6NC15C2C)C43` (centres undefined) here?
A: inactive

Q: With `COc1ccccc1NC(=O)C(=O)NCC(c1ccco1)N1CCc2ccccc21` (centres undefined) as the compound, how does the outcome read?
A: inactive

Q: For `COc1ccc(C(=O)NCC(c2ccco2)N2CCc3ccccc32)cc1` (centres undefined), which outcome is on record?
A: inactive

Q: With `CCCc1nc(SC2CCCC2)c2c(=O)n(C)c(=O)n(C)c2n1` as the compound, how does the outcome read?
A: inactive

Q: For `COc1cc(OC)cc(C(=O)N2CC(=O)Nc3ccccc32)c1`, which outcome is on record?
A: inactive

Q: Which outcome does the source give for `COc1ccc(NCC(=O)n2c(C)c(C)c3ccccc32)cc1` here?
A: inactive

Q: For `COc1ccc(/C=C2/CCCc3ccccc3C2=O)cc1`, which outcome is on record?
A: inactive

Q: For `COC(=O)c1cn(C(=O)c2ccc(C)cc2C)c2ccccc12`, which outcome is on record?
A: inactive

Q: With `O=C(NCc1cccnc1)c1cc(C2CCCCN2C(=O)CCCc2ccccc2)on1` (centres undefined) as the compound, how does the outcome read?
A: inactive

Q: For `CCCOCCOC(=O)c1[nH]c2c(c1C)C(=O)CC(c1cc(OC)ccc1OC)C2` (centres undefined), which outcome is on record?
A: inactive

Q: With `COc1ccccc1/C=N/NC(=O)c1cc2c(OC)c(OC)ccc2[nH]1` as the compound, how does the outcome read?
A: inactive

Q: With `Cc1ccc(C)c(NC(=O)CCC(=O)N/N=C/c2cc([N+](=O)[O-])ccc2O)c1` as the compound, how does the outcome read?
A: inactive

Q: For `CN(CC(=O)Nc1ccc(Cl)c(C(F)(F)F)c1)C(=O)CCN1C(=O)C2CCCCC2C1=O` (centres undefined), which outcome is on record?
A: inactive

Q: Which outcome does the source give for `CCOC(=O)c1nc(C)sc1-c1ccnn1S(=O)(=O)c1ccccc1C(F)(F)F` here?
A: inactive

Q: Which outcome does the source give for `CC(=O)c1c(C)[nH]c(C(=O)OCC(=O)NCc2ccc(Cl)cc2)c1C` here?
A: inactive

Q: Which outcome does the source give for `O=C1NCCc2c1[nH]c1ccc([N+](=O)[O-])cc21` here?
A: inactive

Q: With `O=C(CCNC(=O)c1ccco1)Nc1nc(-c2ccccc2)cs1` as the compound, how does the outcome read?
A: inactive

Q: With `COc1cc(/C=C2\SC(=Nc3ccc(Cl)c(C(=O)O)c3)NC2=O)c(Br)c(Br)c1O` as the compound, how does the outcome read?
A: inactive

Q: For `COc1ccc2c(c1)/C(=C/c1cc(OC)c(OC)c(OC)c1)C(=O)N2`, which outcome is on record?
A: inactive

Q: For `Cc1nn(C2CCS(=O)(=O)C2)c2nc(C3CC3)cc(C(=O)Nc3cccc(C#N)c3)c12` (centres undefined), which outcome is on record?
A: inactive
